The structures appear in SMILES notation. Inconclusive results are not listed. Active and inactive are the calls of the source. Rule for the calls: active = hit-call score of the fitted dose curve at least 0.9, where 1 is the maximum; inconclusive = response in the unintended direction; inactive = score below 0.9.

A short description of this assay: CCTE_Deisenroth_AIME_384WELL_CTox_Active: Cytotoxicity Assessment (CTOX) in CCTE's 384-well Estrogen Receptor Transactivation Assay with AIME metabolic competence (metabolism positive), Deisenroth Lab (AID 2284037).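 Note: chemicals first conditioned 2 h by alginate-bound induced rat liver S9 before cells; activity means signal loss indicating cell death.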 The protocol:
CCTE_Deisenroth_AIME_384WELL (AIME metabolism assay) is a cell-based, single-readout assay that uses VM7Luc4E2, a human mammary gland/breast cell line, with measurements taken at 24 hour after chemical dosing in a 384-well plate.CCTE_Deisenroth_AIME_384WELL_CTox_Active is one of four assay components measured or calculated from the CCTE_Deisenroth_AIME_384WELL assay. It is designed to make measurements of a protease substrate, a type of viability indicator, as detected with substrate cleavage to a fluorescent probe in living cells.CCTE_Deisenroth_AIME_384WELL_CTox_Active is a component of the CCTE_Deisenroth_AIME_384WELL assay that measures the effect of retroftting the VM7Luc ERTA assay with the Alginate Immobolization of Metabolic Enzymes (AIME) metabolism method. AIME is optimized to impart phase I hepatic metabolism using phenobarbital/beta-naphthoflavone induced hepatic S9 from male Sprague Dawley rats. Parent chemicals are incubated for 2 hours in the AIME assay prior to transfer to the VM7Luc ERTA assay plate. […] This endpoint evaluates cytotoxicity in metabolism positive mode. Using a type of flourescent probe in VM7Luc cells, loss-of-signal activity can be used to understand loss of viability. This assay endpoint, CCTE_Deisenroth_AIME_384WELL_CTox_Active, was analyzed with bidirectional fitting in the ERTA assay.
The AIME procedure consists of a preparative "pre-stamping" step using a barium chloride/poly-L-lysine (PLL) solution followed by "stamping" the lid in alginate-hepatic S9 (metabolism positive) or alginate-water (metabolism negative) to form microspheres. Once stamping is completed, the AIME lids are placed in duplicate microplates (metabolism positive or negative) containing chemical solutions and incubated for two hours to facilitate metabolic reactions. The conditioned medium, containing parent chemical or metabolites, is then transferred to the cell-based VM7Luc Estrogen Receptor Transactivation Assay (ERTA) for 24 hours. A typical experimental design tests a 10-point concentration series (0.002 - 200 uM) for 8 compounds (96-well format) (Deisenroth 2020) or 32 compounds (384-well format) (Hopperstad 2022) in single technical replicate. AIME assay controls include trans-stilbene (bioactivated control) and ethylparaben (bioinactivated control). ERTA assay plate controls include 17-beta estradiol (positive control) and DMSO (solvent control). Experiments typically comprise a minimum of four experimental replicates (n=4).
With `CCCCCCCCOC(=O)c1cc(O)c(O)c(O)c1`, the AC50 was 158 µM (active).

Consider `O=C(Nc1ccc(Cl)cc1)Nc1ccc(Cl)c(Cl)c1`, for which the concentration at half-maximal activity (AC50) is 19.8 µM (active).

As for `Oc1ccccc1`, the outcome was inactive.

Turning to `CCCCCCCCCC(=O)O`, the result was inactive.

`O=C(O)Cn1c(=O)n(Cc2ccc(Br)cc2F)c(=O)c2ccc(Cl)cc21`: the result was inactive.

With `CC(O)CC(C)(C)O` (configuration not stated), the result was inactive.

As for `CCN(CC)C(=O)c1cc(S(=O)(=O)Cc2ccccc2)c(N2CCC(c3ccccc3)CC2)cc1N(CC)CCN(C)C`, the result was inactive.

Regarding `C[C@]12CC[C@@H]3c4ccc(O)cc4CC[C@H]3[C@@H]1CCC2=O`, the call was inactive.

Regarding `CCCCCCCCCCCO`, the result was inactive.

As to `Oc1ccc2ccccc2c1`, the compound was classed as inactive.

`Cc1c2ccccc2c(C)c2c1ccc1ccccc12`: the result was inactive.

Turning to `CC(C)(C)c1cc(/C=C2\SC(N)=NC2=O)cc(C(C)(C)C)c1O`, the compound was classed as inactive.

As for `Cc1oc2c(NC(=O)c3c(Cl)cccc3Cl)cccc2c1C(C)(C)O`, the outcome was inactive.

As for `O=c1[nH]sc2ccccc12`, the result was inactive.

With `CO[C@H]1/C=C/O[C@@]2(C)Oc3c(C)c(O)c4c(O)c(c(/C=N/N5CCN(C)CC5)c(O)c4c3C2=O)NC(=O)/C(C)=C\C=C\[C@H](C)[C@H](O)[C@@H](C)[C@@H](O)[C@@H](C)[C@H](OC(C)=O)[C@@H]1C`, the AC50 was 41.3 µM (active).

Regarding `c1ccc2n[nH]nc2c1`, the outcome was inactive.

As to `Cc1ncc(CO)c(CO)c1O`, the compound was classed as inactive.

On to `Cc1ccc(C(C)C)cc1`, for which the compound was called inactive.

Consider `OCCO`, for which the call was inactive.

For the compound `CC[C@H](NC(=O)c1cc(F)ccc1NS(=O)(=O)c1cccc2cccnc12)c1ccccc1`, the compound was called inactive.

`CC1(C)NC(=O)N(c2ccc([N+](=O)[O-])c(C(F)(F)F)c2)C1=O`: the result was inactive.

As to `CCCOC(=O)c1cc(O)c(O)c(O)c1`, the outcome was inactive.

In general, AC50 refers to the concentration at which the activity in the assay is half-maximal.

Values taken from PubChem BioAssay (EPA / NIEHS).
